# Experimental data published in PubChem BioAssay (NCI).
# The panel holds about 83,000 compounds, 20% with a hit somewhere; the sample as a whole holds those more often.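 Activity criterion: percent growth below 10, measured after cells in 96-well plates were exposed to a single compound concentration for 48 hours.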 A number with no mark means an inactive call. Calls of active or inactive are those of the source.
# Experiments:
# Experiment in all cases: NCI-60 one-dose screen, 48 h (100 = growth as untreated, 0 = no growth, -100 = all killed)
# Settings in all cases: 10 µM unless noted
# SK-MEL-2 melanoma = test system: SK-MEL-2 melanoma
# EKVX NSCLC = test system: EKVX NSCLC
# SN12C renal = test system: SN12C renal
# UO-31 renal = test system: UO-31 renal
# TK-10 renal = test system: TK-10 renal
# ACHN renal = test system: ACHN renal
# CAKI-1 renal = test system: CAKI-1 renal
# A498 renal = test system: A498 renal
# CCRF-CEM leukemia = test system: CCRF-CEM leukemia
# MOLT-4 leukemia = test system: MOLT-4 leukemia
# SR leukemia = test system: SR leukemia
# RPMI-8226 leukemia = test system: RPMI-8226 leukemia
# OVCAR-8 ovarian = test system: OVCAR-8 ovarian
# OVCAR-5 ovarian = test system: OVCAR-5 ovarian
# OVCAR-4 ovarian = test system: OVCAR-4 ovarian
# SK-OV-3 ovarian = test system: SK-OV-3 ovarian
# IGROV1 ovarian = test system: IGROV1 ovarian
# OVCAR-3 ovarian = test system: OVCAR-3 ovarian
# HS 578T breast = test system: HS 578T breast
# NCI/ADR-RES ovarian = test system: NCI/ADR-RES ovarian
SMILES,growth (SK-MEL-2 melanoma),growth (EKVX NSCLC),growth (SN12C renal),growth (UO-31 renal),growth (TK-10 renal),growth (ACHN renal),growth (CAKI-1 renal),growth (A498 renal),growth (CCRF-CEM leukemia),growth (MOLT-4 leukemia),growth (SR leukemia),growth (RPMI-8226 leukemia),growth (OVCAR-8 ovarian),growth (OVCAR-5 ovarian),growth (OVCAR-4 ovarian),growth (SK-OV-3 ovarian),growth (IGROV1 ovarian),growth (OVCAR-3 ovarian),growth (HS 578T breast),growth (NCI/ADR-RES ovarian)
C=C1C(=O)O[C@H]2[C@H]1CC/C(COC(=O)/C=C\C(=O)NCc1ccc(Cn3c(=O)sn(-c4ccccc4)c3=O)cc1)=C\CC[C@@]1(C)O[C@@H]21,89.8%,98.9%,83.1%,59.4%,67.1%,42.1%,65.1%,91.2%,1.9% (active),25.3%,72.4%,40.5%,91.2%,98.3%,85%,108%,77.4%,39.5%,90.3%,111%
O=C1OCC2=C1C(c1cccc(C(F)(F)F)c1)c1cc3c(cc1N2CCO)OCO3 (stereo not given),24%,49.7%,46.8%,47.3%,60.8%,42.8%,26.8%,20.9%,7.82% (active),20%,15.7%,21%,23.3%,55%,58.1%,27.9%,37.2%,-5.02% (active),31.4%,25%
COc1ccc(-c2ccc(-c3ccc(C(=N)N)cn3)s2)cc1,104%,95.6%,86.7%,81.2%,109%,92%,87.9%,98.8%,4.28% (active),49.1%,3.22% (active),20.1%,65.2%,92.5%,113%,90.6%,89%,83.9%,97.4%,101%
CC/C=C1/C(=O)C=C[C@@H]1C/C=C\CCCC(=O)OC,90.7%,101%,18.8%,77.9%,107%,46.9%,60.6%,102%,-6.12% (active),3.09% (active),4.16% (active),-5.45% (active),25.7%,112%,96.9%,117%,105%,51.4%,43%,57.7%
Cc1cc(C)c(-c2c(O)c(Br)c(-c3c(C)cc(C)c(Br)c3C)c(O)c2Br)c(C)c1Br,-22.3% (active),19.2%,37.2%,-29.9% (active),12%,14.1%,5.75% (active),64.7%,35.6%,28.9%,18.5%,26.3%,2.91% (active),64.9%,23.7%,46.7%,-29.9% (active),-24.1% (active),41.5%,44.1%
COc1cc2oc(-c3cccc(NC(=O)c4ccc5c(c4)OCO5)c3)cc(=O)c2c(OC)c1OC,62.4%,83.2%,42.1%,24.2%,61.6%,47.8%,77.1%,61.1%,-11.9% (active),2.9% (active),11.5%,-53.7% (active),46.3%,93.9%,58.1%,98.1%,47%,53%,45.2%,57.6%
O=C1/C(=C/c2cccc([N+](=O)[O-])c2)COc2ccc(O)cc21,91.3%,95.8%,13.1%,22.4%,87%,6.88% (active),52.8%,102%,0.606% (active),18.2%,8.9% (active),-22.9% (active),31.2%,54.8%,74.4%,111%,33.8%,34.4%,33.7%,42%
CC[C@H](CC[C@@H](C)[C@H]1CC[C@H]2[C@@H]3CC[C@@H]4CC(=O)/C(=C\c5ccncc5)C[C@]4(C)[C@H]3CC[C@]12C)C(C)C,105%,99.6%,102%,90.4%,107%,111%,93.8%,83%,107%,104%,87.5%,92.2%,100%,104%,110%,99.7%,104%,106%,98.8%,104%
COc1ccc2cc(Cn3cc[n+](Cc4ccc5ccccc5c4)c3)ccc2c1,-15.8% (active),50.5%,16.9%,84.4%,9.68% (active),98.8%,96%,74.7%,20.2%,17.2%,9.3% (active),1.54% (active),8.73% (active),45.6%,8.75% (active),29.8%,-9.16% (active),4.18% (active),46.3%,102%
COc1ccc(C2=NN(C(C)=O)C(c3ccc(Oc4ccnc5cc(Cl)ccc45)c(OC)c3)C2)cc1 (stereo not given),42.4%,62%,68.7%,70%,36.6%,22.9%,47.9%,66.3%,85.7%,78.9%,74.4%,77.1%,24%,84.4%,-17.2% (active),24.5%,79.7%,37.1%,58.9%,44.7%
CCn1cc(CNc2ccc(C(=O)Nc3cc4cc(OC)c(OC)cc4c(C)n3)cc2)c(C)n1,11.5%,59.7%,67%,22.4%,49%,36.1%,30.1%,93.6%,11.8%,9.9% (active),32.8%,-0.529% (active),1.1% (active),72.9%,25%,86.8%,56.1%,33.7%,82.7%,13.4%
CC(C)CN1CC(C(=O)Nc2ccc3c(c2)-c2ccccc2C3)CC1=O (stereo not given),81.8% [50 µM],70.8% [50 µM],72.5% [50 µM],43.7% [50 µM],87.2% [50 µM],64.8% [50 µM],62.5% [50 µM],85.8% [50 µM],74.5% [50 µM],61.8% [50 µM],63.4% [50 µM],55% [50 µM],48.5% [50 µM],69.8% [50 µM],71.2% [50 µM],74.6% [50 µM],67.9% [50 µM],75.6% [50 µM],28.8% [50 µM],67.7% [50 µM]
COc1ccc(C2C3=C(COC3=O)N(CCO)c3cc4c(cc32)OCCO4)cc1OC (stereo not given),55.3%,56.5%,42%,66.2%,65.1%,42.2%,49.5%,-5.71% (active),21.1%,55.3%,16.8%,28.5%,53.3%,67.1%,41.3%,29.2%,37.1%,-37% (active),-11.4% (active),65.4%
O=C1Nc2ccc(F)cc2/C1=C\c1nc(-c2ccccc2F)n2ccccc12,38.3%,102%,87.1%,77.6%,97.5%,8.93% (active),68.4%,111%,70.8%,81.2%,66.7%,96.8%,80.6%,67.2%,110%,101%,75.5%,126%,103%,74.4%
N=C(N)c1ccc(-c2ccc(-c3ccc(Cl)cc3Cl)s2)cc1F,55.8%,32.4%,-27.9% (active),-90.5% (active),91.5%,-100% (active),-82.8% (active),83.7%,-26.1% (active),-47.2% (active),-6.47% (active),-36.4% (active),-35.3% (active),-7.4% (active),-24.9% (active),74.9%,-88.4% (active),-79.3% (active),9.71% (active),10.1%
